Rin1-Abl PPI inh: human Rin1-Abl interaction inhibition; P00519+Q13671; TR-FRET Rin1/Abl binding, biochemical; inhibition, % at 7.35 µM; 360,000 compounds, 0.4% hits; in the data active = inhibition above about 5%, passing the limit was not always enough
PAFAH2 inh: inhibitors of human PAFAH2; recombinant PAFAH2, FP-rhodamine activity probe, fluorescence polarization; 340,000 compounds, 0.99% hits; inhibition, % at 3.39 µM; AID 492956; Q99487;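 active = inhibition above the mean over all tested compounds plus 3 SD, cut at about 30% in these data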;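 also: inhibitors block probe labeling of enzyme so polarization drops; 0% = enzyme with DMSO and 100% = wells lacking PAFAH2 protein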
PAFAH1B2 inh: PAFAH1B2 (human) inhibition; 340,000 compounds, 1.2% hits; inhibition, % at 3.39 µM; P68402; recombinant PAFAH1B2, FP-rhodamine activity probe, fluorescence polarization;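 active = inhibition above the mean of all tested compounds plus 3 SD, cut at about 24% in these data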;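 also: 0% = enzyme with DMSO and 100% = wells lacking PAFAH1B2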
eLon inh: inhibitors of E. coli Lon protease | purified E. coli Lon protease, fluorescence polarization | inhibition, % at 7.94 µM | 360,000 compounds, 0.42% hits | AID 602123 | P0A9M0; in the data active = inhibition above about 13%, passing the limit was not always enough;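 also: 0% = enzyme with probe and DMSO and 100% = no enzyme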
PAFAH1B3 FP inh: PAFAH1B3 (human) inhibition; Q15102; recombinant PAFAH1B3, FP-rhodamine probe, fluorescence polarization; inhibition, % at 3.39 µM; 340,000 compounds, 0.28% hits;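 active = inhibition above the screen-wide average of all tested compounds plus 3 SD, cut at about 25% in these data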;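 also: 0% = enzyme with DMSO only and 100% = wells lacking PAFAH1B3 protein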
Target sequence (Q15102 whole entry, looked up): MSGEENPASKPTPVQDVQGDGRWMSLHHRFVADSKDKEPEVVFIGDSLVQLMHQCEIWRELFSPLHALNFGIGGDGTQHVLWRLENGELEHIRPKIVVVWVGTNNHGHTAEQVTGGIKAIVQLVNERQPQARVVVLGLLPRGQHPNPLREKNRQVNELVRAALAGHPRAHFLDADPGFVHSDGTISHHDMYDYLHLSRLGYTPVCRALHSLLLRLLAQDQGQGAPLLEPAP
pPAFAH FP inh: pPAFAH (human) enzyme inhibition; inhibition, % at 3.39 µM; recombinant pPAFAH, FP-rhodamine probe fluorescence polarization; Q13093; 330,000 compounds, 1.5% hits;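 active = inhibition above the mean inhibition across the screen plus 3 SD, cut at about 25% in these data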;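 also: inhibitors block binding of the rhodamine activity-based probe so polarization drops; 0% = enzyme with DMSO and 100% = wells lacking pPAFAH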
Target sequence (Q13093 whole entry, looked up): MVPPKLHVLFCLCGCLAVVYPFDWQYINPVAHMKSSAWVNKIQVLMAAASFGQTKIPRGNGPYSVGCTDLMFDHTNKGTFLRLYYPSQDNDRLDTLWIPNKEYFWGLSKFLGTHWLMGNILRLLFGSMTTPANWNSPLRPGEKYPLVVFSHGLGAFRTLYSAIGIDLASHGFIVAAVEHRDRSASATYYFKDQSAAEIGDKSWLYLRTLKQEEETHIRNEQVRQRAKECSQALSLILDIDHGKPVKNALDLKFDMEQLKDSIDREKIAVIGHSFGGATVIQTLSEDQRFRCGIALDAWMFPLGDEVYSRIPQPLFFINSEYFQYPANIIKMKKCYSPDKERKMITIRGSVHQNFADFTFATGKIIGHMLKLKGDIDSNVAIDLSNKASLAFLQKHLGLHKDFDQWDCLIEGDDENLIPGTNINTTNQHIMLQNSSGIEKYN
Rin1-Abl confirm: Rin1-Abl interaction inhibition confirmation; TR-FRET Rin1-Abl binding, purified proteins; 1,300 compounds, 49% hits; inhibition, % at 7.35 µM; shares compounds with Rin1-Abl PPI inh
GFP quench: quenches GFP fluorescence, counter-screen for Rin1-Abl inhibitors; inhibitors/quenchers counterscreen; inhibition, % at 6.75 µM; 1,300 compounds, 8.5% hits; shares compounds with Rin1-Abl PPI inh;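 also: ABL1-eGFP fusion protein alone without its partner RIN1-SBP; 0% = protein with vehicle and 100% = wells lacking protein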
GFP quench dose: counter-screen for Rin1-Abl inhibitors: GFP quenchers, dose response. IC50, µM. AID 602182. 230 tested, under 10 active. GFP fluorescence interference/quenching counterscreen. shares compounds with Rin1-Abl PPI inh; call rule not given here;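 also: ABL1-eGFP fusion protein alone without its RIN1 binding partner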
Starred values were filed as active, the others as inactive. Hits are enriched below; roughly 3.1% of the tested compounds scored in any of these assays. Rule as the data show it, unless noted: active = inhibition above about 6.5%; inactive = the rest.

Results for COc1ccc(OCC(=O)OCCN2C(=O)c3ccccc3C2=O)cc1 ?
Rin1-Abl PPI inh: 10*; PAFAH2 inh: 5; PAFAH1B2 inh: 7; eLon inh: 9; PAFAH1B3 FP inh: 14; pPAFAH FP inh: 12; Rin1-Abl confirm: -1; GFP quench: 1

Results for Cc1ccnc(NC(c2ccccc2O)c2oc(CO)cc(=O)c2O)c1 (configuration not stated) ?
Rin1-Abl PPI inh: 27*; PAFAH2 inh: 0; PAFAH1B2 inh: 2; eLon inh: 5; PAFAH1B3 FP inh: 4; pPAFAH FP inh: 3; Rin1-Abl confirm: 9.8*; GFP quench: 2

Results for COc1ccc(C(c2oc(CO)cc(=O)c2O)c2oc(CO)cc(=O)c2O)cc1 ?
Rin1-Abl PPI inh: 16*; PAFAH2 inh: 6; PAFAH1B2 inh: -5; eLon inh: 4; PAFAH1B3 FP inh: 0; pPAFAH FP inh: 4; Rin1-Abl confirm: 11*; GFP quench: 2

What do the screens show for `CN(C)c1ccc(C=c2c3cc([N+](=O)[O-])ccc3n3c2cc(-c2ccccc2)[n+]3C)cc1`?
Rin1-Abl PPI inh: 37*; PAFAH2 inh: 23; PAFAH1B2 inh: 10; eLon inh: 12; PAFAH1B3 FP inh: 13; Rin1-Abl confirm: 4; GFP quench: 35*

How did O=C(COC(=O)c1cccc(F)c1)Nc1ccc(Cl)cn1 do in these assays?
Rin1-Abl PPI inh: 1; PAFAH2 inh: 10; PAFAH1B2 inh: 10; eLon inh: 5; PAFAH1B3 FP inh: -3; pPAFAH FP inh: 2

Results for O=C(N/N=C/c1cc([N+](=O)[O-])ccc1O)C1C2CCCCC21 (configuration not stated) ?
pPAFAH FP inh: 4

How did COc1ccccc1C(=O)N(C)c1nnc(-c2ccccc2)s1 do in these assays?
Rin1-Abl PPI inh: -4; PAFAH2 inh: 4; PAFAH1B2 inh: -1; eLon inh: -2; PAFAH1B3 FP inh: -7; pPAFAH FP inh: -8

What do the screens show for `Cc1ccc(C(=O)NCc2ccncc2)cc1S(=O)(=O)Nc1cccc(C)c1C`?
Rin1-Abl PPI inh: 15*; PAFAH2 inh: 4; PAFAH1B2 inh: 4; eLon inh: 0; PAFAH1B3 FP inh: -1; pPAFAH FP inh: 11; Rin1-Abl confirm: -1; GFP quench: -3

What do the screens show for `Cc1cnc(NC(=O)C(C)N2CCN(C)CC2)s1` (configuration not stated)?
Rin1-Abl PPI inh: 6.7*; PAFAH2 inh: 4; PAFAH1B2 inh: 1; eLon inh: -4; PAFAH1B3 FP inh: 8; pPAFAH FP inh: -2; Rin1-Abl confirm: 1; GFP quench: -1

Results for Cc1ccccc1NC(=O)Nc1ccc(C(F)(F)F)cc1 ?
Rin1-Abl PPI inh: 9.0*; PAFAH2 inh: 3; PAFAH1B2 inh: -4; eLon inh: 2; PAFAH1B3 FP inh: 0; pPAFAH FP inh: -6; Rin1-Abl confirm: -1; GFP quench: 0

Results for CN1C(=O)NC(c2ccccc2[N+](=O)[O-])C2=C1CC(C)(C)CC2=O (configuration not stated) ?
Rin1-Abl PPI inh: 2; PAFAH2 inh: 4; PAFAH1B2 inh: 5; eLon inh: -3; PAFAH1B3 FP inh: 5; pPAFAH FP inh: -1

What do the screens show for `O=c1[nH][nH]c2c1[C@H](c1ccc(F)cc1)O[C@H](CCC(F)(F)F)C2`?
eLon inh: -4

Results for CSCC[C@H](NC(=O)[C@H](Cc1ccccc1)n1c(=O)[nH]c2ccccc2c1=O)C(=O)N1CCC(C(=O)O)CC1 ?
Rin1-Abl PPI inh: 1; PAFAH2 inh: -2; PAFAH1B2 inh: -2; eLon inh: -3; PAFAH1B3 FP inh: 12; pPAFAH FP inh: 3

Results for CC(=O)N1c2ccc(S(=O)(=O)N(C)CC(=O)NC3CCCCC3C)cc2CC1C (configuration not stated) ?
Rin1-Abl PPI inh: -3; PAFAH2 inh: -12; PAFAH1B2 inh: 2; eLon inh: -13; PAFAH1B3 FP inh: -4; pPAFAH FP inh: 4

How did C[C@@H]1CN([C@@H](C)CO)C(=O)c2cc(N(C)C)ccc2O[C@@H]1CN(C)S(C)(=O)=O do in these assays?
Rin1-Abl PPI inh: -2; PAFAH2 inh: 0; PAFAH1B2 inh: 9; eLon inh: -4; PAFAH1B3 FP inh: 3; pPAFAH FP inh: 4

Results for CCc1nc2ccc(C(=O)NCC3CCCCC3)cn2c1N(CCC(C)C)CCN(C)C ?
Rin1-Abl PPI inh: 2; eLon inh: 19

Results for O=C(CCn1c(=O)oc2ccccc21)NC1=NCCS1 ?
Rin1-Abl PPI inh: 10.0*; PAFAH2 inh: 1; PAFAH1B2 inh: 4; eLon inh: -9; PAFAH1B3 FP inh: 4; pPAFAH FP inh: -1; Rin1-Abl confirm: -2; GFP quench: 0

What do the screens show for `CN1CCc2cccc3c2[C@@H]1Cc1ccc(O)c(O)c1-3`?
Rin1-Abl PPI inh: 17*; PAFAH2 inh: 8; PAFAH1B2 inh: 1; eLon inh: 3; PAFAH1B3 FP inh: 17; pPAFAH FP inh: 23; Rin1-Abl confirm: 12*; GFP quench: 13*

Results for CC(=O)c1c(O)cc2c3c1OC(C)(C)C1CCC(C)(CC31)O2 (configuration not stated) ?
Rin1-Abl PPI inh: 2; eLon inh: 7

How did O=C(Nc1ccccc1N1CCN(C(=O)c2ccc(Cl)cc2)CC1)c1cccnc1 do in these assays?
Rin1-Abl PPI inh: 17*; PAFAH2 inh: -6; PAFAH1B2 inh: 6; eLon inh: 4; PAFAH1B3 FP inh: 11; pPAFAH FP inh: 8; Rin1-Abl confirm: 23*; GFP quench: 1; GFP quench dose: >68

Results for O=C(C[C@H]1C[C@@H]2c3cc(NC(=O)c4ccc5c(c4)OCO5)ccc3O[C@@H]2[C@H](CO)O1)NCc1cc(F)ccc1F ?
Rin1-Abl PPI inh: 5; eLon inh: -3

What do the screens show for `Cc1cnc(NC(=O)[C@H](C)N2C(=O)C3CCCCC3C2=O)s1` (some centres not stated)?
Rin1-Abl PPI inh: 2; PAFAH2 inh: 0; PAFAH1B2 inh: -2; eLon inh: 4; PAFAH1B3 FP inh: -4; pPAFAH FP inh: -2

How did O=c1cc(CO)oc(C(Nc2ccccn2)c2ccccc2Cl)c1O (configuration not stated) do in these assays?
Rin1-Abl PPI inh: 2; PAFAH2 inh: 3; PAFAH1B2 inh: 9; eLon inh: -2; PAFAH1B3 FP inh: -2; pPAFAH FP inh: 6
